In the library only some 3.1% were active in any assay of this set; here they are far more common.
BoNT-A LC inh2 – inhibitors of Botulinum neurotoxin A light chain protease | actives 0.17% (n = 360,000) | multiplex microsphere protease substrate cleavage, flow cytometry | inhibition, % at 10 µM; note: plate controls were buffer without enzyme for full effect and enzyme alone for no effect
Autofluor counter – compound fluorescence in toxin protease inhibitor counterscreen; compound autofluorescence counterscreen, microsphere flow cytometry; hits give high values; fluorescence intensity (concentration not given with the values); actives 3.1% (n = 360,000); AID 624483; in the data active = fluorescence intensity above about 16000; inconclusive = no clear call, values can overlap the other calls
SSB-PriA inh – blocks PriA binding to SSB C-terminal tail; inhibition, % at 33 µM; AlphaScreen SSBct-PriA binding, biotinylated peptide; actives 0.6% (n = 430,000); in the data active = inhibition mostly above about 37%, no sharp cut-off; inactive = mostly below about 20%;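 note: plate controls were negative control peptide for no effect and reference peptide for full effect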
Anthrax LF prot – inhibitors of Bacillus anthracis lethal factor protease | P15917 | multiplex microsphere protease cleavage assay, LF | inhibition, % at 10 µM | actives 0.12% (n = 360,000) | AID 588501; note: plate controls were buffer without enzyme for full effect and enzyme alone for no effect
Target sequence (P15917 whole entry, looked up): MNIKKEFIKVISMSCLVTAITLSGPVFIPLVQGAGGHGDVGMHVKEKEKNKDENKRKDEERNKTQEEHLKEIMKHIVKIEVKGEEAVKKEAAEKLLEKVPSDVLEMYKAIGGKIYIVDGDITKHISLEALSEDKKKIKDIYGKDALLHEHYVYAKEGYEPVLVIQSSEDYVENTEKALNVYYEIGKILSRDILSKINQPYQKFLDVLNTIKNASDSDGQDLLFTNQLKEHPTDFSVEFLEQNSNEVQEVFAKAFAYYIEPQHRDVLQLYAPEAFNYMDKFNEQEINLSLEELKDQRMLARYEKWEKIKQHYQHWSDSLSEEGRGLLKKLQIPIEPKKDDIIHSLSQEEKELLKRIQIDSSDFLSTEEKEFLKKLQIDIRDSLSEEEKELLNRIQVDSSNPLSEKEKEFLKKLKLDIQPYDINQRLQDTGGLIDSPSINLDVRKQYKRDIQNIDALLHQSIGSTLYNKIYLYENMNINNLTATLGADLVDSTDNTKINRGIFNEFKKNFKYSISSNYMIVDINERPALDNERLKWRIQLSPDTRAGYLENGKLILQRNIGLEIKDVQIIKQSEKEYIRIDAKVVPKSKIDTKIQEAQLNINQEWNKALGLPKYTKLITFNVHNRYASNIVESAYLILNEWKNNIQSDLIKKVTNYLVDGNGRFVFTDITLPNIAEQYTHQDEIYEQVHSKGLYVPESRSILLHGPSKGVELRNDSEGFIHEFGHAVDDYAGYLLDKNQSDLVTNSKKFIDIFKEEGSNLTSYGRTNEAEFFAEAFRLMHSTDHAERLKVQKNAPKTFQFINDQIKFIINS
BoNT F protease – blocks Botulinum neurotoxin F light chain protease | actives 0.22% (n = 360,000) | inhibition, % at 10 µM | Multiplex microsphere protease cleavage assay, flow cytometry; in the data active = inhibition above about 35%, passing the limit was not always enough; inconclusive = no clear call, values can overlap the other calls; note: plate controls were buffer without enzyme for full effect and enzyme alone for no effect
BoNTA LC inh 1 – BoNT/A light chain protease inhibition; AID 602139; inhibition, % at 10 µM; actives 3% (n = 720); shares compounds with BoNT F protease; multiplex microsphere protease assay, flow cytometry; in the data active = inhibition above about 32%
BoNTF LC inh 1 – inhibitors of Botulinum neurotoxin F light chain protease | 720 tested, under 10 active | multiplex microsphere protease cleavage assay, flow cytometry | shares compounds with BoNT F protease | inhibition, % at 10 µM; call rule not given here
LF protease CP1 – blocks anthrax lethal factor protease; shares compounds with BoNT F protease; multiplex microsphere protease cleavage assay, LF; inhibition, % at 10 µM; 720 tested, under 10 active; AID 602142; call rule not given here
The depositor's hits bear a star; ? = inconclusive; . = not tested or not shown. Cut-off read from the data, not from the text of the source, unless noted: active = inhibition above about 30%; inconclusive = no clear call, values can overlap the other calls; inactive = below that.

SMILES	BoNT-A LC inh2	Autofluor counter	SSB-PriA inh	Anthrax LF prot	BoNT F protease	BoNTA LC inh 1	BoNTF LC inh 1	LF protease CP1
O=C1CN(Cc2ccccc2)CC(=O)N1	-1.8	3950	-9.3	-0.7	45.5*	-1.2	-2.1	-0.2
O=C(CCn1nnc2ccccc21)Nc1nnc(Cc2ccc(F)cc2)s1	?	7478	-13.9	?	-3.8	.	.	.
O=C(Nc1cccnc1)C1(c2ccc(Cl)cc2)CCCC1	?	16176*	-12.5	-10.9	16.4	.	.	.
COc1ccc(-n2ncc3c(=O)n(CC(C)=O)cnc32)cc1	61.3*	2086	-11.4	7.9	?	0.4	-5.9	0.2
O=C(CSc1nc2scc(-c3ccco3)c2c(=O)n1-c1ccccc1)Nc1ccc(F)c(Cl)c1	.	.	1.0	.	.	.	.	.
Cc1n[nH]c(C)c1S(=O)(=O)N1CCC(c2nnc(C3CC3)s2)CC1	.	.	-11.0	.	.	.	.	.
O=C(NC(c1ccccc1)c1ccccc1)N1CC(S(=O)(=O)c2ccc(F)cc2)C1	.	.	0.0	.	.	.	.	.
NC(=NN=Cc1ccccc1)C(N)=NN=Cc1ccccc1	.	.	-22.2	.	.	.	.	.
CN(C)S(=O)(=O)c1cc(C(=O)NCCCn2ccc3ccccc32)ccc1Cl	6.1	4171	4.6	12.5	-27.3	0.1	-2.7	1.6
Cc1ccc(S(=O)(=O)N2CCCC2C(=O)Nc2cc(C)[nH]n2)cc1 (stereo unspecified)	.	.	-1.0	.	.	.	.	.
CCCCSC(N)=NN=Cc1ccccc1O	.	.	-12.9	.	.	.	.	.
O=C(Nc1ccc(CN2CCS(=O)(=O)CC2)cc1)c1ccc(C(F)(F)F)cc1	0.1	3484	-4.8	30.1*	-16.7	-0.4	-8.0	-4.5
O=C(c1ccccc1)c1sc(N2CCCCCC2)nc1-c1ccccc1	53.9*	1944	-43.5	33.7*	32.7	9.8	-2.6	1.6
NS(=O)(=O)c1ccc(CCNC2CC(=O)N(CCc3ccccc3)C2=O)cc1 (stereo unspecified)	5.7	7354	0.6	52.0*	157.6*	1.2	1.4	3.5
Nc1ccc(CNc2ncn[nH]2)cc1	0.9	3261	1.3	-3.7	-1.6	.	.	.
COc1ccc(-c2c(C)nn(-c3ccccc3)c2N)cc1OC	-0.6	8940	3.2	-3.2	-4.2	.	.	.
CN(C1CCCCC1)S(=O)(=O)c1ccc(C(O)=C(C#N)c2nc3ccccc3n2C)cc1	.	.	4.0	.	.	.	.	.
O=C(Nc1ccc(CN2CCOCC2)cc1)c1ccc(F)cc1	-0.2	3717	-5.7	1.0	34.9*	-0.2	-3.4	2.8
CC(=NNc1ccc([N+](=O)[O-])cc1)c1c[nH]c2ccccc12	.	.	40.2*	.	.	.	.	.
CC(=O)Nc1ccc(NC(=O)c2sc(-c3ccccc3)nc2C)cc1	-2.9	3706	-11.1	22.3	42.8*	0.7	-1.8	0.1
COc1ccc(-n2c(C)nnc2SCC(=O)N2CCOCC2)cc1	-4.3	3824	-11.7	0.2	47.2*	1.0	1.9	-2.3
COc1cc2c(cc1OC)C(COc1cccc(C(F)(F)F)c1)N(C(=O)c1ccc(S(=O)(=O)N3CCCCC3)cc1)CC2 (stereo unspecified)	.	.	3.0	.	.	.	.	.
COc1ccc(C)cc1S(=O)(=O)NCCn1nc(-c2ccncc2)ccc1=O	.	.	1.0	.	.	.	.	.
COc1ccc(-n2cc(CNCCCn3ccnc3)c(-c3cccc(F)c3)n2)cc1	3.6	2583	17.6	-1.5	36.8*	-0.7	-15.3	-4.4
COc1cc(C(=O)N(C)CCOc2ccc(C)cc2)ccc1OC1CCN(C(C)=O)CC1	-0.4	4006	-10.7	29.9*	?	-1.4	-6.6	4.2
SMILES	BoNT-A LC inh2	Autofluor counter	SSB-PriA inh	Anthrax LF prot	BoNT F protease	BoNTA LC inh 1	BoNTF LC inh 1	LF protease CP1
CN(C)c1cccc(C(=O)NCCSC2CCOCC2)c1	.	.	-5.0	.	.	.	.	.
CCCCn1c(SCC(=O)Nc2cc(C)[nH]n2)nc2ccsc2c1=O	4.8	18853*	-5.6	-2.9	1.8	.	.	.
CCOC(=O)C(C(=O)OCC)=C1OC(=O)c2ccccc21	-0.3	23965*	3.5	-1.9	-0.9	.	.	.
Cc1ccc(-n2cc3c(-c4cccc(Br)c4)nnc(C)c3n2)cc1	?	38801*	14.2	?	63.0*	5.4	27.9	0.0
CCS(=O)(=O)c1ccc(-c2ccc(NC(=O)c3ccc([N+](=O)[O-])c(C)c3)cc2)nn1	.	.	-8.0	.	.	.	.	.
Cc1cc(C)n(-c2nc(CCNC(=O)C3(c4cccs4)CCCC3)cs2)n1	.	.	-13.0	.	.	.	.	.
CCOC(=O)c1sc2nc(-c3ccco3)c3c(c2c1N)CC(C)(C)OC3	32.6*	10754	-3.4	19.5	6.8	7.6	3.0	4.9
N=c1n(CCO)c2ccccc2n1Cc1ccccc1Cl	1.4	3346	-5.0	-2.2	33.1	-2.5	-0.3	-1.4
Clc1ccc(-c2nc(N3CCCCC3)nc3ccccc23)cc1	31.5*	10695	-3.9	16.3	58.9*	11.4	-1.3	2.0
CCCCn1c(CN2CCN(c3ccccc3)CC2)nc2c1c(=O)n(C)c(=O)n2C	0.4	5771	-1.5	2.3	7.4	.	.	.
O=C(Cc1ccc(F)cc1)Nc1ccc2c(c1)N(C(=O)c1ccco1)CC2	.	.	-5.0	.	.	.	.	.
CNC(=O)CS(=O)(=O)C1CCN(C(=O)Cc2cccc3ccccc23)CC1	.	.	11.0	.	.	.	.	.
CC(=O)Nc1ccc(-c2cn3c(n2)SCC3)cc1	-2.1	4127	-2.9	2.8	-11.6	.	.	.
O=C(Cc1ccc(Cl)cc1)Nc1ccc(-c2ccc(N3CCOCC3)nn2)cc1	.	.	-11.0	.	.	.	.	.
CC1CCN(CCCCOc2ccccc2Br)CC1	5.7	3041	-1.7	0.5	43.3*	-0.4	-5.1	-0.4
O=C(COC(=O)CC1CCCC1)Nc1ccc(Cl)cn1	-0.3	2906	-23.6	-11.3	0.3	.	.	.
NC(=O)C1CCN(Cc2nc3ccccc3c(=O)[nH]2)CC1	0.0	23828*	-9.0	0.8	-1.4	.	.	.
Cc1nn(Cc2ccc(Cl)cc2)c(C)c1NC(=O)/C=C/c1cnn(C)c1	-0.3	2490	-5.6	0.4	-4.4	.	.	.
COc1cccc(C2CC(c3ccccc3)=NN2S(=O)(=O)c2ccc(C)cc2)c1OC (stereo unspecified)	39.4*	32220*	7.2	31.9*	55.3*	13.5	-3.8	-8.1

Bioassay records from PubChem.
